Experimental data published in PubChem BioAssay (EPA / NIEHS).
“And” between values parts separate entries of the source, which are not always exact repeats. Equal entries are not always repeated. The source made the active and inactive calls. How the source made its calls: active means hit-call score of the fitted dose curve at least 0.9, where 1 is the maximum; inactive means score below 0.9.

read-out: Matrix Metallopeptidase 9 (MMP9), MMP9 (gene 4318); assay: BSK_KF3CT_MMP9: BioMAP Diversity Plus: KF3CT Assay for Matrix Metallopeptidase 9 (MMP9) Biomarker Activity (AID 2283074); conditions: primary human keratinocytes with fibroblasts; actives raise or lower the signal
Description: BSK_KF3CT is a cell-based, multiplexed-readout assay that uses keratinocytes and foreskin fibroblasts, a human skin primary cell co-culture, with measurements taken at 24 hours after chemical dosing in a 96-well plate.BSK_KF3CT_MMP9 is an assay component measured in the BSK_KF3CT assay. It measures MMP-9 antibody related to regulation of gene expression using ELISA technology.Data from the assay component BSK_KF3CT_MMP9 was analyzed into 1 assay endpoint. This assay endpoint, BSK_KF3CT_MMP9, was analyzed with bidirectional fitting relative to DMSO as the negative control and baseline of activity. Using a type of binding reporter, gain or loss-of-signal activity can be used to understand changes in the signaling as they relate to the gene MMP9. Furthermore, this assay endpoint can be referred to as a primary readout, because this assay has produced multiple assay endpoints where this one serves a signaling function. To generalize the intended target to other relatable targets, this assay endpoint is annotated to the protease intended target family, where the subfamily is matrix metalloproteinase.
The levels of cell surface (or secreted, indicated by the prefix "s") biomarker endpoints were measured by ELISA. Overt cytotoxicity to cells in confluent adherent cultures (all systems other than the BT system) was assessed by measuring total protein levels using sulforhodamine B (SRB) staining in parallel cultures at the time of biomarker measurements, indicated as SRB endpoints. For proliferation assays for adherent cell types, individual cell types are cultured at sub-confluence and relative cell numbers quantified by SRB staining at time points optimized for each system (48 h: 3C and CASM3C systems; 72 h: BT and HDF3CGF systems; 96 h: SAg system). SRB was performed by staining cells with 0.1% SRB after fixation with 10% TCA and reading wells at 560 nm.Viability and proliferation of PBMC (T cells) was quantified by Alamar Blue reduction for the SAg and BT systems. For PBMC viability (referred to as PBMC Cytotoxicity within the assay endpoint names), cells were plated (75,000/well in a 96-well plate) and then chemical samples added for 1 h before addition of activators, SEB and TSST-1 (20 ng/mL final concentration each). Cells were incubated for 90 h. Then, Alamar Blue (20 uL/well) (Invitrogen, Cat DAL1100) was added for 6 h, and the plates were read with a fluorescence microplate reader at 546/580 nm (excitation/emission). For PBMC proliferation, cells were plated and activated as above but incubated for only 16 h prior to addition of Alamar Blue. Plates were read after 6 h.

**Q.** `CCOC(=O)[C@]1(c2ccccc2)Oc2ccccc2[C@@H]1N` was tested. Which AC50 did it give?
**A.** Its AC50 is 31 µM (active).

**Q.** With `CCN(CC)CCO` as the compound, how does the outcome read?
**A.** Its outcome is “inactive”.

**Q.** Which outcome does the source give for `c1ccc(N=Nc2ccccc2)cc1` here?
**A.** Its outcome is “inactive”.

**Q.** For `[O-][Cl+]O`, which outcome is on record?
**A.** The outcome was “inactive”.

**Q.** For `O=C1CCCO1`, which outcome is on record?
**A.** The outcome was “inactive”.

**Q.** How did the AC50 turn out when `CCNS(=O)(=O)C(F)(F)C(F)(F)C(F)(F)C(F)(F)C(F)(F)C(F)(F)C(F)(F)C(F)(F)F` was run?
**A.** Its AC50 is 29.6 µM (active) and 40.2 µM (active) and 36.2 µM (active).

**Q.** For `CCCSC(=O)N(CCC)CCC`, which outcome is on record?
**A.** The outcome was “inactive”.

**Q.** Which AC50 does the source give for `[Cl-].[Cl-].[Hg+2]` here?
**A.** Its AC50 is 13.5 µM (active).

**Q.** `Cc1ccc(N)c(N)c1` was tested. Which AC50 did it give?
**A.** The AC50 was 9.74 µM (active).

**Q.** Which outcome does the source give for `CCN(CC)N=O` here?
**A.** The outcome was “inactive”.

**Q.** `CCCCCCCCn1sccc1=O` was tested. Which AC50 did it give?
**A.** Its AC50 is 12.4 µM (active).

**Q.** For `O=[N+]([O-])c1ccc(Oc2ccc(Cl)cc2Cl)cc1`, which AC50 is on record?
**A.** The AC50 was 8.09 µM (active).

**Q.** `OCCCBr` was tested. Which outcome did it give?
**A.** Its outcome is “inactive”.

**Q.** Which outcome does the source give for `C1=Cc2cccc3cccc1c23` here?
**A.** Its outcome is “inactive”.

**Q.** With `Cc1ccc([N+](=O)[O-])cc1` as the compound, how does the outcome read?
**A.** Its outcome is “inactive”.

**Q.** Which outcome does the source give for `CCCCC(CC)COC(=O)c1ccc(C(=O)OCC(CC)CCCC)c(C(=O)OCC(CC)CCCC)c1` (stereo not given) here?
**A.** The outcome was “inactive”.

**Q.** How did the outcome turn out when `Nc1ccc(Oc2ccc(N)cc2)cc1` was run?
**A.** Its outcome is “inactive”.

**Q.** For `CCCCOC(=O)c1ccccc1C(=O)OCc1ccccc1`, which outcome is on record?
**A.** The outcome was “inactive”.

**Q.** With `CN(C)C(=O)Nc1ccc(Cl)cc1` as the compound, how does the outcome read?
**A.** Its outcome is “inactive”.

**Q.** With `C[N+](C)(C)CC1CO1` (stereo not given) as the compound, how does the outcome read?
**A.** The outcome was “inactive”.

**Q.** `CC(O)CCO` (stereo not given) was tested. Which outcome did it give?
**A.** Its outcome is “inactive”.

**Q.** With `Cc1cccc(N)c1N` as the compound, how does the outcome read?
**A.** The outcome was “inactive”.

**Q.** How did the AC50 turn out when `O=C(O)C1C2CCC(O2)C1C(=O)O` (stereo not given) was run?
**A.** Its AC50 is 28.7 µM (active).

**Q.** `Clc1ccc(C(c2ccc(Cl)cc2)C(Cl)(Cl)Cl)cc1` was tested. Which AC50 did it give?
**A.** The AC50 was 11 µM (active).

**Q.** `CC(C)COC(=O)c1ccccc1C(=O)OCC(C)C` was tested. Which outcome did it give?
**A.** The outcome was “inactive”.

**Q.** `O=C(N[C@H](c1ccccc1)[C@@H]1CN2CCC1CC2)c1c(Cl)ccc(C(F)(F)F)c1Cl` was tested. Which AC50 did it give?
**A.** The AC50 was 41.7 µM (active).

**Q.** With `O=Cc1ccco1` as the compound, how does the outcome read?
**A.** The outcome was “inactive”.

**Q.** With `Oc1ccc2ccc3cccc4ccc1c2c34` as the compound, how does the AC50 read?
**A.** The AC50 was 15.3 µM (active).

**Q.** Which outcome does the source give for `Nc1ccc(Cc2ccc(N)cc2)cc1` here?
**A.** Its outcome is “inactive”.

**Q.** Which outcome does the source give for `OCCOCCO` here?
**A.** The outcome was “inactive”.

**Q.** For `Clc1ccccc1Cl`, which outcome is on record?
**A.** Its outcome is “inactive”.

**Q.** How did the AC50 turn out when `CO[C@@H]1[C@H](OC(=O)NC(=O)CCl)CC[C@]2(CO2)[C@H]1[C@@]1(C)O[C@@H]1CC=C(C)C` was run?
**A.** Its AC50 is 6.36 µM (active).

**Q.** With `CC(C)(C)OOC(C)(C)CCC(C)(C)OOC(C)(C)C` as the compound, how does the outcome read?
**A.** Its outcome is “inactive”.

**Q.** Which AC50 does the source give for `ClC1=C(Cl)[C@]2(Cl)[C@H]3[C@H]([C@@H]4C=C[C@H]3C4)[C@@]1(Cl)C2(Cl)Cl` here?
**A.** The AC50 was 11.6 µM (active).

**Q.** For `N#CC(Br)Br`, which outcome is on record?
**A.** The outcome was “inactive”.

**Q.** `CCC(C)c1ccc(O)cc1` (stereo not given) was tested. Which outcome did it give?
**A.** The outcome was “inactive”.

**Q.** Which outcome does the source give for `Clc1ccc(Cl)c(Cl)c1` here?
**A.** Its outcome is “inactive”.

**Q.** With `CCOc1cccc(C2(N3CCN(c4ccccc4)CC3)CCC(C)CC2)c1` (stereo not given) as the compound, how does the outcome read?
**A.** The outcome was “inactive”.

**Q.** `Brc1ccc(Oc2ccccc2)cc1` was tested. Which outcome did it give?
**A.** The outcome was “inactive”.

**Q.** Which outcome does the source give for `CC(C)(OOC(C)(C)c1ccccc1)c1ccccc1` here?
**A.** Its outcome is “inactive”.
